# GLP1R ag = GLP-1 receptor (human) agonism; P43220; HEK293 GLP-1R CRE-luciferase, luminescence, 4-6 h; cells express a hypersensitive GLP-1R form; Potency, µM (series often up to 45.6 µM), for inactives: at the top dose activation, usual class: activators; 380,000 tested, 0.007% active; also: % of control where 0% means no effect
# Target sequence (P43220 whole entry, looked up): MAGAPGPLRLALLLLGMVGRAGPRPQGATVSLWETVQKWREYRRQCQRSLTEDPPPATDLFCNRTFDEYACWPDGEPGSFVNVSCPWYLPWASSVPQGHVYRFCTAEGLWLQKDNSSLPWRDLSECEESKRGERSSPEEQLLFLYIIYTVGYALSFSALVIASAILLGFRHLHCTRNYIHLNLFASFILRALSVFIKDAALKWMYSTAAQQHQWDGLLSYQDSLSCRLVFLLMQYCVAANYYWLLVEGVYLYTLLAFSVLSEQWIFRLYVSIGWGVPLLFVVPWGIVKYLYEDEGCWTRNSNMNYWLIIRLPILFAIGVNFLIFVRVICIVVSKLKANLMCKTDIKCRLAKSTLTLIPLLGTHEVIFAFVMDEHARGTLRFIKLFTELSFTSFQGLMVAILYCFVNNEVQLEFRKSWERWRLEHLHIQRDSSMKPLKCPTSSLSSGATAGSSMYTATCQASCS
# GLP1R cytotox = cytotoxic in the GLP-1 receptor inverse agonist counter-screen; HEK293 cAMP-luciferase reporter cells, luminescence, 24 h; Potency, µM (series often up to 38.3 µM), without a hit: at the top dose activity change, negative = inhibition, most hits filed as inhibitors; 410,000 tested, 0.13% active; AID 624418;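 also: loss of luciferase light is scored as toxicity; % is scaled to controls: 0 for no effect and ±100 for the full control effect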
#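 Cells in DMEM/10% Nu serum/1% pen-strep, 1536-well format. Pre-incubated 12 h, dosed with 23 nL compound, incubated a further 24 h. Luciferase detection, 12 min at room temp, luminescence.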
# GLP-1R inv ag = GLP-1 receptor (human) inverse agonism. P43220. HEK293 GLP-1R CRE-luciferase, luminescence, 24 h; GLP-1R form is constitutively active. Potency, µM (top dose mostly 38.3 µM), inactives show top-dose activity change, negative = inhibition, actives largely listed as inhibitors. 410,000 tested, 1.6% active. AID 624417; also: % is scaled to controls: 0 for no effect and ±100 for the full control effect; nearly all actives have a fitted effect of over 55% in size
#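 GLP-1R inverse agonism mode: basal reporter luminescence in engineered HEK293 cells measured after one day of compound exposure at 37 deg C, with a 12 min room-temperature detection step.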
# Numbers without * were called inactive; ? = inconclusive; . = no result given. Shown are actives, neighbours in structure and some others; about 1.7% of the full set was active somewhere. Calls follow the shape of the dose curve; as a rule, active = well fitted curve in the direction sought with a large enough effect; inconclusive = small, poorly fitted or top-dose-only effect, or another doubt; inactive = no such curve, though single readings can be large; an effect the other way counts as inactive or inconclusive. Potency is read from the fitted curve at half-maximal effect.
SMILES,GLP1R ag,GLP1R cytotox,GLP-1R inv ag
CCn1cc(C(=O)OCC(=O)NCc2ccccc2Cl)c(=O)c2ccc(C)nc21,12%,13%,6%
Fc1cccc(NC(=S)NCc2ccccc2Cl)c1,-1%,-92%,10µM*
CCOC(=O)c1c(C)[nH]c(C)c1C(=O)CSc1nc2ccccc2c(=O)n1-c1ccc(CC)cc1,9%,-12%,10µM*
NC(=S)N=Nc1c(O)n(Cc2ccccc2)c2ccccc12,-1%,?,?
CCCCCCCCN1C(=O)[C@H](CC(=O)NCc2cccc3ccccc23)C[C@@]2(C(=O)OCC)CCC=C12,.,-4%,?
CC1(C)CC(NC(=O)c2ccccc2C(=O)NC2CC(C)(C)NC(C)(C)C2)CC(C)(C)N1,0%,2%,5%
COc1cc2c(cc1O)CCN[C@@]21CS[C@H]2c3c(OC(C)=O)c(C)c4c(c3C(COC1=O)N1C2C2c3c(cc(C)c(OC)c3O)CC([C@@H]1O)N2C)OCO4 (stereo partly drawn),-14%,.,.
C/C(=N/Nc1ccc([N+](=O)[O-])cc1)c1c[nH]c2ccccc12,6%,-12%,2.5µM*
Cc1[nH]c(-c2ccc(F)cc2)cc1C(=O)N1CCN(c2ccc(Cl)cc2)CC1,-4%,-14%,-17%
Cc1cc(=O)[nH]n(CCO)c1=O,0%,-3%,5%
COc1ccc(S(=O)(=O)N2CCCCC2)cc1NC(=O)CNc1ccccc1C(C)=O,4%,19%,?
COc1cc(CNC2CCCC2)cc(Cl)c1OCc1ccc(F)cc1,-3%,?,4.5µM*
O=C(NC1CCCCC1)C(c1ccncc1)n1c(=O)c(-c2cc3ccccc3[nH]2)nc2ccccc21 (stereo not drawn),.,488%,?
O=C(NCc1ccccc1)C1=C[C@@H](c2csc3ccccc23)C[C@@H](OCc2ccc(CO)cc2)O1,-1%,-6%,8.9µM*
CC(C)CNC(=O)c1nc(-c2ccccc2)n(-c2ccccc2)n1,4%,-9%,13µM*
CC(=O)c1ccc(-c2cnc3c(NC=O)cc(-c4cnn(C)c4)cn23)cc1,13%,-11%,-5%
COc1cc(Cl)c(C)cc1NCC(=O)Nc1cccc(S(=O)(=O)N2CCCC2)c1,-5%,-15%,8.9µM*
COc1ccc(C(=O)NC(NC(=S)Nc2ccc(S(N)(=O)=O)cc2)C(Cl)(Cl)Cl)cc1 (stereo not drawn),0%,-6%,3.2µM*
O=C(NCc1cccc(Cl)c1)c1cnn2c1NC(c1ccco1)CC2C(F)(F)F (stereo not drawn),-7%,-16%,0%
CCOC(=O)c1ccc(N/C(=N\S(=O)(=O)c2ccccc2C)c2ccccc2)cc1,-1%,-17%,?
CC(=O)Nc1ccc(NC(=O)c2oc3ccc4c(c3c2C)C(=O)CC(C)(C)O4)cc1,4%,-5%,17%
CCOc1ccc(NC(=O)c2ccc3c(c2)c(C)c(C)n3Cc2ccc(F)cc2)cc1,.,-8%,?
CC(C(=O)O)c1ccc2c(c1)CC(=O)c1ccccc1S2 (stereo not drawn),2%,.,.
COC(=O)c1ccc(NC(=O)CCN2CCOCC2)cc1,7%,-9%,12%
O=C(NC(=S)Nc1ccccn1)c1ccccc1,-7%,?,10µM*
SMILES,GLP1R ag,GLP1R cytotox,GLP-1R inv ag
Cc1c(C(=O)N(Cc2ccc(N(C)C)cc2)CC2CCCO2)oc2ccccc12 (stereo not drawn),30%,1%,10µM*
O=C(CCN1C(=O)C2C3C=CC(C3)C2C1=O)N1CCN(c2ccccn2)CC1 (stereo not drawn),8%,20%,-7%
CCCn1c(N)c(C(=O)COC(=O)c2cccc(S(=O)(=O)N3CCOCC3)c2)c(=O)[nH]c1=O,19%,-10%,29%
O=C(CSc1nnc(Cc2cccs2)n1Cc1ccco1)Nc1ccc(Br)cc1,1%,11%,3.5µM*
O=C(Nc1ccc(F)c(F)c1)C1=COCCO1,5%,4%,-7%
COc1ccc(C(=O)Nc2nnc(C(C)C)s2)cc1OC,.,1%,39%
CC(C)(C)NC(=O)NC(=O)COc1ccc(Br)cc1Br,13%,-7%,10µM*
OCCCn1c(-c2ccccc2)csc1=Nc1ccccc1,7%,19%,11µM*
CCNC(=S)N(Cc1cc2cc(C)c(C)cc2[nH]c1=O)C1CCCC1,19%,10%,?
S=C(Nc1ccc(Cl)cc1)NC1CC2CCCC(C1)N2C1CCCC1 (stereo not drawn),-14%,?,8.9µM*
COc1ccc(CNC(=O)c2ccc(CNS(=O)(=O)c3ccc(F)cc3)cc2)cc1,.,-14%,5%
CC(=O)Nc1ccc(S(=O)(=O)N[C@@H](C)C(=O)N2CCN(C/C=C/c3ccccc3)CC2)cc1,-3%,2%,-15%
Cc1ccc(S(=O)(=O)N2CCCC(C(=O)NCCc3ccccc3)C2)cc1 (stereo not drawn),11%,3%,-28%
COc1ccc(Br)cc1S(=O)(=O)N1CCCC1,7%,4%,8%
O=C(Nc1ccc(C(F)(F)F)cc1)c1cc(S(=O)(=O)NC2CCCCC2)ccc1F,.,-18%,?
CN(C)CCCC1Sc2ccccc2Sc2ccccc21 (stereo not drawn),1%,?,?
COc1cccc(C(=O)Nc2nnc(C(C)C)s2)c1,-11%,7%,11µM*
CC(C)(C)c1ccc(C(=O)c2c[nH]c(C(=O)NCc3cccnc3)c2)cc1,1%,-2%,107%
CCc1ccc(CNC(=O)c2c3c(nc4ccccc24)C(=O)N(C2CCCCC2)C3)cc1,.,2%,?
COC(=O)N=Nc1c(O)n(Cc2ccccc2)c2ccccc12,13%,-6%,29%
O=C(NCc1ccccc1Cl)c1ccc2c(c1)NC(=O)C(CS(=O)(=O)Cc1ccc(F)cc1Cl)N2 (stereo not drawn),.,-4%,-13%
COc1ccc(NC(=O)C2(C)CCN2C(=O)c2ccccc2CCc2ccccc2)cc1OC (stereo not drawn),-1%,?,?
O=C(OCC(=O)N1CCN(C(=O)c2ccco2)CC1)c1cc(F)c(F)cc1Cl,10%,1%,6%
O=C(Oc1cccc2cccnc12)c1ccc(N2C(=O)C3C4CCC(C4)C3C2=O)cc1 (stereo not drawn),0%,3.2µM*,2.8µM*
CC(=O)Nc1ccc(NC(=O)CC2Sc3ccccc3NC2=O)cc1 (stereo not drawn),.,4%,2%
SMILES,GLP1R ag,GLP1R cytotox,GLP-1R inv ag
Cc1c(-c2ccc(OCc3ccccc3)cc2)nc2ccccc2c1C(=O)O,1%,-11%,9%
Nc1ccccc1C(=O)NCC1(c2ccccc2)CCCC1,-4%,0%,3.2µM*
O=C(CCS(=O)(=O)c1ccccc1)N(CCCN1CCOCC1)c1nc2c(F)cccc2s1,-29%,10µM*,?
COc1ccc(C(=O)Nc2ccccc2C(=O)OCc2cc(=O)n3nc(C4CC4)sc3n2)cc1,.,2%,6%
CC(=O)c1ccc(NC2=C(N3CCOCC3)C(=O)c3ccccc3C2=O)cc1,13%,?,9%
CC(C)c1ccc(NS(=O)(=O)c2ccc3[nH]cc(C(=O)NC4CCCCC4)c(=O)c3c2)cc1,.,-22%,?
CC1CN(c2nc3ccccc3nc2SCC(=O)Nc2cccc(C(F)(F)F)c2)CC(C)O1 (stereo not drawn),-6%,?,11µM*
Cc1cc(NC(=O)CSc2nc3cc(Cl)ccc3o2)no1,5%,?,2.5µM*

# Screens deposited in PubChem BioAssay by National Center for Advancing Translational Sciences (NCATS).
